# Among all 310,000 compounds or so, about 14,000 (4.5%) showed an effect of 50% or more. The effect is printed as a negative number. Only a selection was taken, and strong results are over-represented in it overall.
# Molecular target: human ether-à-go-go-related gene (hERG) potassium channel (human, UniProt Q12809)
# Assay: primary screen, population patch clamp on CHO cells stably expressing hERG; higher = less effect of the substance
# 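Also: peak tail current of the secondary pulse compared with the same well before compound.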
# Sequence of human ether-à-go-go-related gene (hERG) potassium channel (Q12809 whole entry, looked up): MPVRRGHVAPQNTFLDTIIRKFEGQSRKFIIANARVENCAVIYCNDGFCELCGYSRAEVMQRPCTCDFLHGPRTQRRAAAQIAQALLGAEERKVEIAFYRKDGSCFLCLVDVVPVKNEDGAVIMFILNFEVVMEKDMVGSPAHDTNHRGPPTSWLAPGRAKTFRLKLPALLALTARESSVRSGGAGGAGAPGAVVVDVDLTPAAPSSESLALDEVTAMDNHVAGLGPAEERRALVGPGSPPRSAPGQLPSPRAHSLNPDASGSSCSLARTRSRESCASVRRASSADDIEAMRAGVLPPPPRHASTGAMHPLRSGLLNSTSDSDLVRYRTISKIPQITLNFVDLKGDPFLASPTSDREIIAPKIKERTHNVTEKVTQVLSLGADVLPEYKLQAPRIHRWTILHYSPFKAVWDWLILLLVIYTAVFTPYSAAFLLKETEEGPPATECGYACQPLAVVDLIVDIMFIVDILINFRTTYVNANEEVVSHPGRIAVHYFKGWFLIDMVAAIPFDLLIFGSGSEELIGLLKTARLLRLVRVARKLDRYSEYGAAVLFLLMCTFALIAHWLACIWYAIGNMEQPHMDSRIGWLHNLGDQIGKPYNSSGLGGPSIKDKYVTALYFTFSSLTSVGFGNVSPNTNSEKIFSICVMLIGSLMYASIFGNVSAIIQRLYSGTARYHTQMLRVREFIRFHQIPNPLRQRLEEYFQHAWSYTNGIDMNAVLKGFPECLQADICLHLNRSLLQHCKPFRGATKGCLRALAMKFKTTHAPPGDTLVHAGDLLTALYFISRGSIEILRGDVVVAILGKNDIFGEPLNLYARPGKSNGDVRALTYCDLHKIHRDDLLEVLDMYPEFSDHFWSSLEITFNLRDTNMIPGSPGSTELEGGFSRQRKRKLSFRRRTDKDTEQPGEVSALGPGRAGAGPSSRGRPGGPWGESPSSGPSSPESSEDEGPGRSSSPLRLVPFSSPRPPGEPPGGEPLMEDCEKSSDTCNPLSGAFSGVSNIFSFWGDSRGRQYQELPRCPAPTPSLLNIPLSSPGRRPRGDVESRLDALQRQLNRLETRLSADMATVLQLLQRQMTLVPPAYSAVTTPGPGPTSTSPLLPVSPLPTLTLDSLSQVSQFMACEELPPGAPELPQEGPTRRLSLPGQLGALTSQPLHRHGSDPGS
row,Structure (SMILES),"hERG current change (%, negative = inhibition) at 10uM [%]"
1,O=C(O)c1ccccc1NS(=O)(=O)c1cccc2nsnc12,18.3
2,COC(=O)c1cc2c(ccn2-c2ccc(F)cc2)n1CC(=O)OC(C)C,27.3
3,Cc1nnc(SCc2ccc(Cl)cc2)nc1/C=C/N(C)C,-72.6
4,NC(=O)c1ccsc1NC(=O)COC(=O)c1ccc(Cl)cc1,-5.38
5,CC(C)CC(C(=O)NCc1ccccn1)N1C(=O)c2ccccc2C1=O (centres unmarked),-1.75
6,CC(=O)N1CC(C)Sc2ccc(S(=O)(=O)NCCc3cccc(C)c3)cc21 (centres unmarked),0.141
7,COc1ccc(C(=O)N/N=C/c2ccc(OC)c(COc3ccc(F)cc3F)c2)cc1,3.74
8,O=C(CN1CCN(C(=O)c2ccco2)CC1)Nc1cccc([N+](=O)[O-])c1,-49.1
9,COc1ccc2nc(C)cc(N3CCC(C(N)=O)CC3)c2c1,-33.7
10,Cc1ccc2c(c1)[C@@H]1CN(C)CC[C@@H]1N2C(=O)Nc1cccc(C(F)(F)F)c1,-38.5
11,Cn1c(N)c(C(=O)COC(=O)C23CC4CC(CC(C4)C2)C3)c(=O)n(C)c1=O,-22.6
12,NC(=O)C1CCN(Cc2nc3cc(Cl)ccc3c(=O)[nH]2)CC1,5.22
13,CSc1nnc2c(n1)OC=Nc1ccc(Br)cc1-2,-11.7
14,Cc1ccc(NCc2nnc(SCC(=O)Nc3ncc(C)s3)n2CC2CCCO2)c(C)c1 (centres unmarked),-12.4
15,CCCCCCCCCCCC(=O)N/N=C/c1ccco1,-11.2
16,CCc1cccc(OCCCCN(CC)CC)c1,-37.9
17,Cc1cccc(CNc2ccc(C(CC(N)=O)NC(=O)c3cccc(Br)c3)cc2[N+](=O)[O-])c1 (centres unmarked),-19.8
18,CSc1cccc(CN2CCN(CCc3ccccc3)C(CCO)C2)c1 (centres unmarked),-80.4
19,CC1CCN(CCOc2ccc(Cl)c(Cl)c2)CC1,-46.3
20,CC(=O)c1ccc(OCC(O)CN2CCN(S(=O)(=O)c3cccc(Br)c3)CC2)cc1 (centres unmarked),22.8
21,O=C(Nc1ccc[n+](CC(=O)c2cccc3ccccc23)c1)c1ccccc1.[Br-],-58.9
22,COc1ccc(-n2c(Cc3cccn3C)nnc2SCC(=O)NCc2ccco2)cc1,-12.9
23,Cc1ccc(-c2csc3nnc(SCC(=O)N4CCN(Cc5ccccc5)CC4)n23)cc1,-55.3

row,Structure (SMILES),"hERG current change (%, negative = inhibition) at 10uM [%]"
1,Cc1ccc(C)c(CN2CCC(CNC(=O)Nc3ccc(Cl)cc3)CC2)c1,-68.6
2,Cc1ccc2c(c1)C1CN(C)CCC1N2C(=O)Nc1cccc(C(F)(F)F)c1 (centres unmarked),-52.4
3,CCCOc1ccc(CN(CCO)CCO)cc1[N+](=O)[O-].Cl,-54.2
4,Cc1ccc(C)c2[nH]c(=O)c(CN(CCN3CCCC3)C(=O)Nc3ccc(F)cc3)cc12,-75.7
5,Cc1ccccc1C(=O)Nc1ccc(Cl)cn1,6
6,CC(C)(C)n1nnnc1C(c1cccs1)N1CCN(Cc2ccc3c(c2)OCO3)CC1 (centres unmarked),-19.4
7,COc1ccc(CNC(=O)C2(CC3CC(c4ccccc4)=NO3)CCN(C(=O)CCCCCBr)CC2)cc1 (centres unmarked),-76.9
8,CN(/N=C/c1ccccc1O)C(=S)c1ccccc1,-3.8
9,O=C(NCC1(N2CCCCC2)CCCCC1)c1cccc(NS(=O)(=O)c2ccccc2)c1,-64.4
10,O=C(NCCc1cccs1)C1CC(c2cccc([N+](=O)[O-])c2)=NO1 (centres unmarked),-23.5
11,CCCn1c(O)c(CN2CCCCC2)c(C)c(C#N)c1=O,15.5
12,CC(C)CC(=O)N1CCN(c2ccc([N+](=O)[O-])cc2Cl)CC1,-59.9
13,COc1cc(C(=O)N/N=C/c2ccc(OC)c(CN3CCN(c4ccc(F)cc4)CC3)c2)ccc1O,-75.3
14,O=C(NCCN1CCOCC1)C(=O)NCc1ccc2c(c1)OCO2,22.8
15,CC(C)CCN(CCC(C)C)CC(O)Cn1c2ccccc2c(=O)c2ccccc21 (centres unmarked),-22
16,CC(C)[C@@H](C(=O)NC1CC1)N1C(=O)N2CCc3c([nH]c4ccccc34)[C@@]2(C)C1=O,-6.45
17,COc1ccc(CN(CCNC(=O)CCCCC(=O)NCCN(Cc2ccc(OC)cc2)C(C)C)C(C)C)cc1.Cl,-5.63
18,CCN(Cc1ccccc1)C1CCN(Cc2ccccc2)CC1,-14.9
19,O=[N+]([O-])c1ccc(N2CCN(c3ccccc3O)CC2)cc1,-0.173
20,O=C(c1cc(-c2cccc(O)c2)on1)N1CCN(C(c2ccccc2)c2ccccc2)CC1,10.8
21,O=C(NC1CCCCC1)Oc1ccccc1,17.2
22,Nc1nc(Nc2cccc(F)c2)nc(N2CCOCC2)c1[N+](=O)[O-],-26.7
23,CCOC(=O)C1(Cc2cccc(OC)c2)CCN(Cc2cnc(N)nc2)CC1,-28.2

row,Structure (SMILES),"hERG current change (%, negative = inhibition) at 10uM [%]"
1,COc1ccc(C(C(=O)NC2CCCC2)N(C(=O)c2ccoc2C)c2cc(C)cc(C)c2)cc1 (centres unmarked),-10.9
2,COc1ccc(/C=C(\NC(=O)c2ccc(C)cc2)C(=O)NCCCN2CCOCC2)cc1OC,19.9
3,COc1cc(C)c(Br)cc1S(=O)(=O)NCCCN1CCOCC1,9.66
4,COc1cc2c(C(=O)N3CCN(C)CC3)c(C)n(-c3ccccc3)c2cc1Br,-54.7
5,CCCC(=O)Nc1cccc(NC(=O)c2ccc3c(c2)OCCO3)c1,5.87
6,COc1ccc(C(=O)N2CCN(C(=O)c3ccncc3)CC2)cc1,12.4
7,COc1ccc(-n2c(Cc3cccc([N+](=O)[O-])c3)nc3ccccc3c2=O)cc1,-69.4
8,COc1ccc(Nc2nc(N)nc(CSC(=S)N3CCN(C)CC3)n2)cc1,-12.5
9,CN(Cc1ccc(F)cc1)C(=O)c1cc(COc2ccc(F)cc2F)on1,1.65
10,Nc1ccccc1SSc1ccccc1N,27.7
11,CSCCC(=O)NC1CCCN(CCc2ccccc2)C1 (centres unmarked),-38.2
12,CC(Oc1ccc(C#N)cc1)C(=O)c1ccc(F)c(F)c1 (centres unmarked),-51.6
13,OCCOCCn1c(-c2ccccc2)nc(=S)c2c1CCCC2,9.34
14,O=C(CN1CCCC1)N1CCCc2c1c(=O)oc1ccc(OCc3ccccc3)cc21,-65.6
15,CCOC(=O)c1[nH]ncc1CN1CCCC(C(=O)c2ccc(OC)cc2C)C1 (centres unmarked),-49.4
16,CCOC(=O)C1(Cc2cccc(OC)c2)CCN(CC=C(C)C)CC1,-22
17,CCOc1ccc(C(=O)N2CCN(C(=O)c3ccco3)CC2)cc1OCC,-5.57
18,CN(C)S(=O)(=O)c1cccc(C(=O)OCC(=O)Nc2sccc2C#N)c1,-2.79
19,CC(=O)c1ccc(N2CCN(C(=O)Nc3ccc(F)cc3)CC2)cc1,-24.5
20,Cc1ccc(NCC(=O)N/N=C/c2c[nH]c3ccccc23)cc1,11.4
21,Cc1ccc(-n2c(SCC(=O)Nc3ccc4c(c3)OCO4)nnc2-c2ccccn2)cc1,4.28
22,Cc1cccc(NCc2ccccc2)c1,5.29
23,CCOC(=O)c1ccc(-c2ccc(/C=C(\C#N)C(=O)NCc3cccs3)o2)cc1,18

row,Structure (SMILES),"hERG current change (%, negative = inhibition) at 10uM [%]"
1,CCn1c(COc2ccccc2)nnc1SCC(=O)C(C)(C)C,-14.2
2,Cc1ccc(OCc2nc(-c3ccccn3)n[nH]2)cc1,-15.7
3,O=c1ccc(-c2ccc(S(=O)(=O)N3CCN(c4cccc(Cl)c4)CC3)o2)n[nH]1,10
4,CCCNC(=O)/C(C#N)=C1\N=C(NC(=O)c2ccco2)c2ccccc21,-44.6
5,COC(=O)CCC(=O)OC1(C)C(=O)C2=CN(Cc3ccccc3)C(c3ccc(OC)cc3)=CC2=C(Br)C1=O (centres unmarked),2.01
6,O=[N+]([O-])c1ccc(NCc2ccccc2)c2nonc12,19.7
7,CC(C)(C)NC(=O)NC(=O)CN1CCN(c2ncc(C(F)(F)F)cc2Cl)CC1,-13.3
8,Cc1ccccc1OCC(=O)N/N=C/c1cccn1C,7.04
9,O=C1NC(=O)/C(=C\c2ccccc2OCc2cccc([N+](=O)[O-])c2)N1,-5.66
10,Cc1cc(C)n(-c2cc(N3CCN(S(=O)(=O)c4ccc(Br)cc4)CC3)ccc2[N+](=O)[O-])n1,-21.3
11,COCC1CCN(C(=O)c2cc(COc3ccc4c(c3)CCCC4)on2)C1 (centres unmarked),-24.9
12,O=C(c1noc2c1CCCC2)N1CCN(c2ccccc2)CC1,-17.6
13,Cc1cccc2cc(C(c3nnnn3Cc3ccccc3)N3CCN(c4ccccc4)CC3)c(=O)[nH]c12 (centres unmarked),-29.1
14,O=C(NCCc1csc(-c2cccnc2)n1)c1cccs1,-5.91
15,COc1cc(NC(=O)C(=O)NCCN(C)C)c(OC)cc1Cl,8.41
16,O=C(NCC1CCCN(Cc2ccccc2F)C1)c1cccc(C(F)(F)F)c1 (centres unmarked),-52.1
17,COC(=O)c1ccc2c(C)c(C(C)(C)O)[nH]c2c1,10.3
18,O=C(NC1CCCC1)C(c1ccncc1)N(C(=O)c1csnn1)c1ccc(Cl)cc1 (centres unmarked),-10.4
19,Cc1ccccc1-n1c(C)c(C#N)c(=O)c(-[n+]2ccccc2)c1[S-],23.4
20,Cc1ccc(NC(=O)CSc2nc(N)c3c4c(sc3n2)CSC(C)(C)C4)cc1,14.2
21,COC(=O)c1cn(NC(=O)c2ccc([N+](=O)[O-])cc2Cl)c(=O)c2ccccc12,-5.68
22,CC(=O)N(Cc1cc2c(C)cc(C)cc2[nH]c1=O)C1CCCCC1,8.13
23,Cc1ccc(-c2nnc(Cc3ccc(Cl)cc3)o2)cc1,8.63
